The values that follow come from PubChem BioAssay (NCI).

Compounds without any hit were thinned out: in the full panel of roughly 79,000, 15% have a hit. Calls of active or inactive are those of the source. Cut-off read from the data, not from the text of the source: active = growth inhibition above about 70%; inactive = the rest.

The first test in a line: NCI Yeast Anticancer Drug Screen. Data for the mec2-1 strain (AID 157). As to conditions: S. cerevisiae mec2-1 strain, at 50.0 µM, stronger effect = higher value. Put shortly:
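Cells of the genetically defined mec2-1 yeast strain are incubated with test compound. Inhibition of growth is calculated against vehicle-treated controls.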
With `O=c1c2c(nc3n1CCC3)OC(c1ccccc1)C2` (stereo not given), the growth inhibition was 4.3% (inactive).

For the compound `C1CCC2C(C1)CCCC2NC1=NCCO1` (stereo not given), the growth inhibition is -23.7% (inactive).

Consider `O=C1/C(=C/C=C/c2ccccc2)CCC1CNc1ccc(Br)cc1` (stereo not given), for which the growth inhibition was -11.7% (inactive).

For the compound `COC1OC(CS(=O)(=O)O)C(O)C(O)C1O` (stereo not given), the growth inhibition is -2.15% (inactive).

Turning to `Cc1ccc(S(=O)(=O)[N-]C2C(=O)c3ccccc3C(=O)C2[n+]2cccc(C(N)=O)c2)cc1` (stereo not given), the growth inhibition was 2% (inactive).

Turning to `O=C(Nc1ccc(Cl)c(Cl)c1)c1ccc(C(=O)Nc2ccc(Cl)c(Cl)c2)cc1`, the growth inhibition is 19.1% (inactive).

Take `NC(=S)NCc1ccccc1C(O)c1ccccc1` (stereo not given): the growth inhibition is 13.8% (inactive).

With `FC(F)(c1nn[nH]n1)C(F)(F)C(F)(F)c1nn[nH]n1`, the growth inhibition was -2.6% (inactive).

Consider `Clc1cccc(N2CCN(CCN3CCc4c([nH]c5ccccc45)C3c3cccnc3)CC2)c1` (stereo not given), for which the growth inhibition was -21.7% (inactive).

Turning to `C(#Cc1ccccc1)SC1=C(c2ccccc2)S/C(=C(\SC#Cc2ccccc2)c2ccccc2)S1`, the growth inhibition was 7.7% (inactive).

On to `CCOC(=O)/C(C)=C/CC1=C(O)c2ccccc2C(=O)C1=O`, for which the growth inhibition was 23.7% (inactive).

`CCN(CC)c1ncnc2c1nc(C)n2Nc1ccccc1`: the growth inhibition is -3.1% (inactive).

In the case of `CC(=O)c1ccc(NC(=O)/C(=N\NC(N)=O)C(C#N)CC(C)(C)C=O)cc1` (stereo not given), the growth inhibition is 17.4% (inactive).

`O=C(COc1cccc(Cl)c1)Nc1ccc(C(=O)CCl)cc1`: the growth inhibition is 49.5% (inactive).

With `O=c1c[n+](-c2ccccc2)[nH]o1`, the growth inhibition is -12.1% (inactive).

Regarding `CC1(C)CC(=O)C(/C(=N/NC(=S)NN)C(=O)Nc2nc3ccc([N+](=O)[O-])cc3s2)C(=O)C1`, the growth inhibition is 20.2% (inactive).

On to `CCC(C#N)(c1ccccc1)N(CCc1ccccc1)C(=O)c1ccccc1` (stereo not given), for which the growth inhibition is -0.5% (inactive).

Take `Cc1cccc(C(=O)C(O)c2cccc(C)n2)n1` (stereo not given): the growth inhibition was -18.4% (inactive).

Regarding `CC[N+](CC)(CC)C[Si](C)(C)C`, the growth inhibition is 5.7% (inactive).

`Cc1ccc(NC(=O)NCCCN2CCOCC2)cc1NC(=O)NCCCN1CCOCC1`: the growth inhibition was -22.6% (inactive).

Consider `C/C(=N/N(C)C)c1ccc(C)cc1`, for which the growth inhibition was -5.75% (inactive).

In the case of `CC(=O)Nc1ccc2cc(-c3ccc(Cl)cc3)c3nnnn3c2n1`, the growth inhibition is 4.85% (inactive).

Regarding `Cc1cnoc1/N=C1\C=C(Nc2oncc2C)C(=O)c2ccccc21`, the growth inhibition is -6.55% (inactive).

With `O=C1/C(=C\c2ccc(O)cc2)CCC/C1=C/c1ccc(Cl)c(Cl)c1`, the growth inhibition was 27.4% (inactive).

Regarding `COC(=O)[C@H](Cc1c[nH]c2ccccc12)NP(=O)(OCCC#N)OCC1OC(n2cc(C)c(=O)[nH]c2=O)CC1N=[N+]=[N-]` (stereo not given in full), the growth inhibition is -33.1% (inactive).

As to `CC(=O)Nc1ccc(/C=N/NC(=O)/C=C/c2ccccc2)cc1`, the growth inhibition was 3.25% (inactive).

For `CSc1nc(=O)cc(N)n1C`, the growth inhibition was -1.55% (inactive).

On to `O=C(O)c1cc(Cl)ccc1-c1ccc(Cl)cc1C(=O)Nc1ccc2c(c1)Cc1ccccc1-2`, for which the growth inhibition is 89.7% (active).

Turning to `CC(=O)O[C@H]1CC[C@@]2(C)[C@@H](CC[C@@H]3[C@@H]2CC[C@]2(C)[C@@H](C(=O)CCC(F)(F)F)CC[C@@H]32)C1`, the growth inhibition is 20.9% (inactive).

Take `OCc1c(-c2ccc(Cl)cc2)c(-c2ccc(Cl)cc2)c2n1CCC2`: the growth inhibition is -18% (inactive).

As for `C/C(CC(C)C)=N\NC(=O)Nc1ccccc1Cl`, the growth inhibition is 5.7% (inactive).

In the case of `O=C(NCCNCCNC(=O)C(F)(F)F)C(F)(F)F`, the growth inhibition is -16.9% (inactive).

As for `CC1(Br)CP(=O)(c2ccccc2)CC1Br` (stereo not given), the growth inhibition was -11.9% (inactive).

With `COc1ccc2cc(C(=O)c3ccccc3)c(=O)oc2c1`, the growth inhibition is -20.9% (inactive).

Regarding `CCOC(CCCl)c1ccc(C)cc1` (stereo not given), the growth inhibition was -42.2% (inactive).

Regarding `Cc1csc2nc3[nH]ncc3c(=O)n12`, the growth inhibition is -59% (inactive).

Regarding `CCCCCCCCCCCC(=O)c1c(O)cccc1O`, the growth inhibition is -16.1% (inactive).

For the compound `CC(=O)N1c2ccccc2S(=O)(=O)c2ccccc21`, the growth inhibition is 12.7% (inactive).

`CC(=O)OC1CCCCCCC1`: the growth inhibition was 14.6% (inactive).

For the compound `COc1ccc2c(NCCCCCCNc3c4ccccc4nc4cc(OC)ccc34)c3ccccc3nc2c1`, the growth inhibition is 91.6% (active).

The nature of another test: NCI Yeast Anticancer Drug Screen. Data for the sgs1 mgt1 strain (AID 161).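 Note: 0% = growth of cultures given vehicle only.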 To be noted: S. cerevisiae sgs1 mgt1 strain, at 50.0 µM, stronger effect = higher value. Put shortly: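 Inhibition of yeast growth, normalised to vehicle-treated controls, is reported for a strain bearing genetic alterations in DNA damage repair.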
In the case of `O=c1c2c(nc3n1CCC3)OC(c1ccccc1)C2` (stereo not given), the growth inhibition is -5.9% (inactive).

For `C1CCC2C(C1)CCCC2NC1=NCCO1` (stereo not given), the growth inhibition is 7.85% (inactive).

In the case of `O=C1/C(=C/C=C/c2ccccc2)CCC1CNc1ccc(Br)cc1` (stereo not given), the growth inhibition is -17.8% (inactive).

On to `COC1OC(CS(=O)(=O)O)C(O)C(O)C1O` (stereo not given), for which the growth inhibition was -1.85% (inactive).

In the case of `Cc1ccc(S(=O)(=O)[N-]C2C(=O)c3ccccc3C(=O)C2[n+]2cccc(C(N)=O)c2)cc1` (stereo not given), the growth inhibition is 9.5% (inactive).

As for `O=C(Nc1ccc(Cl)c(Cl)c1)c1ccc(C(=O)Nc2ccc(Cl)c(Cl)c2)cc1`, the growth inhibition is 25.1% (inactive).

As for `NC(=S)NCc1ccccc1C(O)c1ccccc1` (stereo not given), the growth inhibition is -0.75% (inactive).

As to `FC(F)(c1nn[nH]n1)C(F)(F)C(F)(F)c1nn[nH]n1`, the growth inhibition is -10.8% (inactive).

`Clc1cccc(N2CCN(CCN3CCc4c([nH]c5ccccc45)C3c3cccnc3)CC2)c1` (stereo not given): the growth inhibition was -7.85% (inactive).

As for `C(#Cc1ccccc1)SC1=C(c2ccccc2)S/C(=C(\SC#Cc2ccccc2)c2ccccc2)S1`, the growth inhibition is -29.4% (inactive).

With `CCOC(=O)/C(C)=C/CC1=C(O)c2ccccc2C(=O)C1=O`, the growth inhibition is 14.1% (inactive).

Regarding `CCN(CC)c1ncnc2c1nc(C)n2Nc1ccccc1`, the growth inhibition is 1.3% (inactive).

Turning to `CC(=O)c1ccc(NC(=O)/C(=N\NC(N)=O)C(C#N)CC(C)(C)C=O)cc1` (stereo not given), the growth inhibition was -2.55% (inactive).

On to `O=C(COc1cccc(Cl)c1)Nc1ccc(C(=O)CCl)cc1`, for which the growth inhibition was 35.9% (inactive).

For `O=c1c[n+](-c2ccccc2)[nH]o1`, the growth inhibition is 22.1% (inactive).

For `CC1(C)CC(=O)C(/C(=N/NC(=S)NN)C(=O)Nc2nc3ccc([N+](=O)[O-])cc3s2)C(=O)C1`, the growth inhibition is -15.2% (inactive).

As to `CCC(C#N)(c1ccccc1)N(CCc1ccccc1)C(=O)c1ccccc1` (stereo not given), the growth inhibition was -12.9% (inactive).

Take `Cc1cccc(C(=O)C(O)c2cccc(C)n2)n1` (stereo not given): the growth inhibition was -1.55% (inactive).

In the case of `CC[N+](CC)(CC)C[Si](C)(C)C`, the growth inhibition was 12.1% (inactive).

For `Cc1ccc(NC(=O)NCCCN2CCOCC2)cc1NC(=O)NCCCN1CCOCC1`, the growth inhibition is 3.85% (inactive).

In the case of `C/C(=N/N(C)C)c1ccc(C)cc1`, the growth inhibition was 3.25% (inactive).

For the compound `CC(=O)Nc1ccc2cc(-c3ccc(Cl)cc3)c3nnnn3c2n1`, the growth inhibition is 25.8% (inactive).

Take `Cc1cnoc1/N=C1\C=C(Nc2oncc2C)C(=O)c2ccccc21`: the growth inhibition is -31.9% (inactive).

In the case of `O=C1/C(=C\c2ccc(O)cc2)CCC/C1=C/c1ccc(Cl)c(Cl)c1`, the growth inhibition is 7.15% (inactive).

For `COC(=O)[C@H](Cc1c[nH]c2ccccc12)NP(=O)(OCCC#N)OCC1OC(n2cc(C)c(=O)[nH]c2=O)CC1N=[N+]=[N-]` (stereo not given in full), the growth inhibition was -23.4% (inactive).

As for `CC(=O)Nc1ccc(/C=N/NC(=O)/C=C/c2ccccc2)cc1`, the growth inhibition was 6.25% (inactive).

For the compound `CSc1nc(=O)cc(N)n1C`, the growth inhibition was 9.55% (inactive).

As for `O=C(O)c1cc(Cl)ccc1-c1ccc(Cl)cc1C(=O)Nc1ccc2c(c1)Cc1ccccc1-2`, the growth inhibition was 94.6% (active).

Take `CC(=O)O[C@H]1CC[C@@]2(C)[C@@H](CC[C@@H]3[C@@H]2CC[C@]2(C)[C@@H](C(=O)CCC(F)(F)F)CC[C@@H]32)C1`: the growth inhibition is 33.6% (inactive).

As to `OCc1c(-c2ccc(Cl)cc2)c(-c2ccc(Cl)cc2)c2n1CCC2`, the growth inhibition was 1.3% (inactive).

Take `C/C(CC(C)C)=N\NC(=O)Nc1ccccc1Cl`: the growth inhibition is -2.4% (inactive).

Take `O=C(NCCNCCNC(=O)C(F)(F)F)C(F)(F)F`: the growth inhibition was -4.4% (inactive).

In the case of `CC1(Br)CP(=O)(c2ccccc2)CC1Br` (stereo not given), the growth inhibition was 9.5% (inactive).

Consider `COc1ccc2cc(C(=O)c3ccccc3)c(=O)oc2c1`, for which the growth inhibition is 18.8% (inactive).

As for `CCOC(CCCl)c1ccc(C)cc1` (stereo not given), the growth inhibition was -20.4% (inactive).

With `Cc1csc2nc3[nH]ncc3c(=O)n12`, the growth inhibition is -15.1% (inactive).

For the compound `CCCCCCCCCCCC(=O)c1c(O)cccc1O`, the growth inhibition was 7.75% (inactive).

`CC(=O)N1c2ccccc2S(=O)(=O)c2ccccc21`: the growth inhibition was 0.75% (inactive).

For the compound `CC(=O)OC1CCCCCCC1`, the growth inhibition is 15.5% (inactive).

Take `COc1ccc2c(NCCCCCCNc3c4ccccc4nc4cc(OC)ccc34)c3ccccc3nc2c1`: the growth inhibition is 92.5% (active).
